PubChem BioAssay AID1159580 (chemical genetic matrix, 2015)
Several values for one entry are separate records, joined by “and”; a condition that tells them apart may be missing. Identical values can stand only once. Hit rate of the full screen: of about 5,500 compounds, about 2,000 (36%) were called active. Roughly 18% stayed inconclusive and do not appear here. Cut-off read from the data, not from the text of the source: active = normalized growth mostly below about 0.91 (no sharp cut-off); inconclusive = no clear call, values can overlap the other calls; inactive = mostly above about 0.92. Some of the results follow.

Test: chemical genetic growth profiling, strain panel (AID 1159580);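 note: tested at 20 µM; growth read once vehicle control cultures reached saturation at 30 °C; 1 = growth at the plate median or of vehicle wells; lower values mean less growth of the strain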
Conditions: S. cerevisiae deletion strains, growth OD

Measured: normalized growth

O=C(O[C@@H]1Cc2c(O)cc(O)cc2O[C@@H]1c1cc(O)c(O)c(O)c1)c1cc(O)c(O)c(O)c1
0.798 (active) and 1.02 (inactive): locus YHR030C, strain SLT2, stronger effect = lower value
inactive: locus YBR021W, strain FUR4, stronger effect = lower value 1.01 | locus YBR171W, strain sec66, stronger effect = lower value 0.976 | locus YCL016C, strain dcc1, stronger effect = lower value 0.934 | locus YCL069W, strain vba3, stronger effect = lower value 0.94 | locus YCR088W, strain abp1, stronger effect = lower value 1.01 | locus YDL005C, strain med2, stronger effect = lower value 0.994 | locus YDL040C, strain nat1, stronger effect = lower value 0.979 | locus YDL185W, strain tfp1, stronger effect = lower value 0.994 | locus YDR001C, strain nth1, stronger effect = lower value 1 | locus YDR101C, strain arx1, stronger effect = lower value 0.966 | locus YDR159W, strain sac3, stronger effect = lower value 1.02 | locus YDR195W, strain ref2 0.905 | locus YDR318W, strain mcm21, stronger effect = lower value 0.951 | locus YDR392W, strain spt3, stronger effect = lower value 0.931 | locus YEL061C, strain CIN8 (second series), stronger effect = lower value 0.982 | locus YER016W, strain bim1, stronger effect = lower value 0.978 | locus YER110C, stronger effect = lower value 1.03 | locus YER155C, strain BEM2 (second series), stronger effect = lower value 0.893 | locus YER155C, strain BEM2, stronger effect = lower value 0.955 | locus YGL078C, strain dbp3, stronger effect = lower value 1.01 | locus YGL167C, strain pmr1, stronger effect = lower value 0.981 | locus YGL227W, strain vid30, stronger effect = lower value 1.02 | locus YGL240W, strain doc1, stronger effect = lower value 0.961 | locus YGR078C, strain PAC10, stronger effect = lower value 0.865 | locus YGR252W, strain gcn5, stronger effect = lower value 0.864 | locus YHR079C, strain IRE1 (second series), stronger effect = lower value 0.999 | locus YHR079C, strain IRE1, stronger effect = lower value 1.03 | locus YHR094C, strain hxt1, stronger effect = lower value 1.01 | locus YIL125W, strain kgd1, stronger effect = lower value 1 | locus YIR030C, strain dcg1, stronger effect = lower value 0.999 | locus YJL092W, strain hpr5, stronger effect = lower value 0.986 | locus YJL115W, strain asf1, stronger effect = lower value 0.988 | locus YJL129C, strain trk1, stronger effect = lower value 1.02 | locus YJL154C, strain vps35, stronger effect = lower value 0.992 | locus YJL168C, strain set2, stronger effect = lower value 0.998 | locus YJR066W, strain TOR1, stronger effect = lower value 0.936 | locus YKL009W, strain mrt4, stronger effect = lower value 1.04 | locus YKL068W, stronger effect = lower value 1 | locus YKL085W, strain MDH1 (second series), stronger effect = lower value 1.01 | locus YKL085W, strain MDH1, stronger effect = lower value 1.01 | locus YKL160W, strain elf1, stronger effect = lower value 0.936 | locus YKR001C, strain vps1, stronger effect = lower value 0.914 | locus YKR026C, strain gcn3, stronger effect = lower value 0.998 | locus YKR091W, strain srl3, stronger effect = lower value 0.996 | locus YLL041C, strain sdh2, stronger effect = lower value 0.962 | locus YLR102C, strain apc9, stronger effect = lower value 1.04 | locus YLR113W, strain HOG1, stronger effect = lower value 1.06 | locus YLR262C, strain YPT6, stronger effect = lower value 0.664 | locus YLR384C, strain iki3, stronger effect = lower value 0.94 | locus YML032C, strain rad52, stronger effect = lower value 1.01 | locus YML120C, strain ndi1, stronger effect = lower value 0.967 | locus YML124C, strain tub3, stronger effect = lower value 1 | locus YMR078C, strain ctf18, stronger effect = lower value 1.01 | locus YMR125W, strain sto1, stronger effect = lower value 1.07 | locus YMR129W, stronger effect = lower value 0.973 | locus YNL183C, strain NPR1, stronger effect = lower value 0.968 | locus YNL248C, strain rpa49, stronger effect = lower value 0.952 | locus YNL250W, strain rad50, stronger effect = lower value 1.02 | locus YNL271C, strain bni1, stronger effect = lower value 1 | locus YNL298W, strain CLA4, stronger effect = lower value 1 | locus YNL307C, strain MCK1, stronger effect = lower value 0.99 | locus YNL322C, strain KRE1 (second series), stronger effect = lower value 1.04 | locus YNR049C, strain mso1, stronger effect = lower value 0.986 | locus YOL012C, strain htz1 0.219 | locus YOL147C, strain pex11, stronger effect = lower value 0.97 | locus YOR136W, strain idh2, stronger effect = lower value 0.966 | locus YOR144C, strain elg1, stronger effect = lower value 0.971 | locus YOR231W, strain MKK1, stronger effect = lower value 1.02 | locus YOR290C, strain snf2, stronger effect = lower value 0.894 | locus YOR316C, strain cot1, stronger effect = lower value 1.02 | locus YPL078C, strain atp4, stronger effect = lower value 0.947 | locus YPL240C, strain hsp82, stronger effect = lower value 0.98 | locus YPL256C, strain CLN2, stronger effect = lower value 1.05 | locus YPR119W, strain clb2, stronger effect = lower value 1.02 | locus YPR141C, strain kar3, stronger effect = lower value 0.995 | locus YPR163C, strain tif3, stronger effect = lower value 1.01 | locus YPR167C, strain met16, stronger effect = lower value 0.951
0.148 (active) and 1.01 (inactive): locus YJL095W, strain BCK1, stronger effect = lower value
active: locus YAL021C, strain ccr4, stronger effect = lower value 0.284 | locus YAL026C, strain drs2, stronger effect = lower value 0.781 | locus YAL030W, strain snc1, stronger effect = lower value 0.874 | locus YBL061C, strain skt5, stronger effect = lower value 0.77 | locus YBR009C, strain hhf1, stronger effect = lower value 0.823 | locus YBR023C, strain chs3, stronger effect = lower value 0.746 | locus YBR229C, strain ROT2, stronger effect = lower value 0.889 | locus YBR231C, strain swc5, stronger effect = lower value 0.688 | locus YBR279W, strain paf1, stronger effect = lower value 0.821 | locus YCL011C, strain gbp2, stronger effect = lower value 0.855 | locus YCL029C, strain bik1, stronger effect = lower value 0.866 | locus YCL061C, strain MRC1, stronger effect = lower value 0.913 | locus YDL035C, strain GPR1, stronger effect = lower value 0.333 | locus YDL074C, strain BRE1, stronger effect = lower value 0.576 | locus YDL101C, strain DUN1, stronger effect = lower value 0.385 | locus YDL192W, strain arf1, stronger effect = lower value 0.872 | locus YDR069C, strain doa4, stronger effect = lower value 0.413 | locus YDR137W, strain rgp1, stronger effect = lower value 0.839 | locus YDR162C, strain NBP2, stronger effect = lower value 0.14 | locus YDR297W, strain sur2, stronger effect = lower value 0.832 | locus YDR334W, strain swr1, stronger effect = lower value 0.837 | locus YDR335W, strain msn5, stronger effect = lower value 0.879 | locus YDR388W, stronger effect = lower value 0.929 | locus YDR502C, strain sam2, stronger effect = lower value 0.855 | locus YEL003W, strain gim4, stronger effect = lower value 0.85 | locus YEL037C, strain rad23, stronger effect = lower value 0.905 | locus YER015W, strain faa2, stronger effect = lower value 0.682 | locus YER111C, strain swi4, stronger effect = lower value 0.845 | locus YER167W, strain BCK2, stronger effect = lower value 0.801 | locus YFR010W, strain ubp6, stronger effect = lower value 0.865 | locus YGL086W, strain mad1, stronger effect = lower value 0.776 | locus YGL173C, strain kem1, stronger effect = lower value 0.567 | locus YGL248W, strain PDE1, stronger effect = lower value 0.536 | locus YGL253W, strain hxk2, stronger effect = lower value 0.794 | locus YGR135W, strain pre9, stronger effect = lower value 0.861 | locus YHR013C, strain ard1, stronger effect = lower value 0.663 | locus YHR027C, strain rpn1, stronger effect = lower value 0.52 | locus YHR129C, strain ARP1, stronger effect = lower value 0.586 | locus YHR142W, strain chs7, stronger effect = lower value 0.749 | locus YHR200W, strain rpn10, stronger effect = lower value 0.855 | locus YIL066C, strain RNR3, stronger effect = lower value 0.176 | locus YIL073C, strain SPO22, stronger effect = lower value 0.226 | locus YJL095W, strain BCK1 (second series), stronger effect = lower value 0.882 | locus YJL134W, strain LCB3, stronger effect = lower value 0.914 | locus YJL164C, strain tpk1, stronger effect = lower value 0.808 | locus YJL166W, strain qcr8, stronger effect = lower value 0.744 | locus YJL187C, strain SWE1 (second series), stronger effect = lower value 0.29 | locus YJL187C, strain SWE1, stronger effect = lower value 0.837 | locus YJR043C, strain POL32, stronger effect = lower value 0.317 | locus YJR075W, strain HOC1, stronger effect = lower value 0.704 | locus YKL190W, strain CNB1, stronger effect = lower value 0.26 | locus YLL001W, strain dnm1, stronger effect = lower value 0.897 | locus YLL026W, stronger effect = lower value 0.899 | locus YLR027C, strain aat2, stronger effect = lower value 0.829 | locus YLR039C, strain RIC1, stronger effect = lower value 0.331 | locus YLR058C, strain SHM2, stronger effect = lower value 0.373 | locus YLR221C, strain rsa3, stronger effect = lower value 0.87 | locus YLR258W, strain gsy2, stronger effect = lower value 0.898 | locus YLR262C, strain YPT6 (second series), stronger effect = lower value 0.835 | locus YLR268W, strain sec22, stronger effect = lower value 0.832 | locus YLR320W, strain mms22, stronger effect = lower value 0.877 | locus YLR330W, strain CHS5, stronger effect = lower value 0.776 | locus YLR342W, strain FKS1 (second series), stronger effect = lower value 0.297 | locus YLR342W, strain FKS1, stronger effect = lower value 0.649 | locus YLR357W, strain rsc2, stronger effect = lower value 0.704 | locus YLR370C, strain arc18, stronger effect = lower value 0.89 | locus YLR371W, strain rom2, stronger effect = lower value 0.677 | locus YLR418C, strain cdc73, stronger effect = lower value 0.625 | locus YML016C, strain PPZ1, stronger effect = lower value 0.114 | locus YMR058W, strain fet3, stronger effect = lower value 0.174 | locus YMR205C, strain PFK2, stronger effect = lower value 0.821 | locus YMR223W, strain ubp8, stronger effect = lower value 0.887 | locus YMR231W, strain pep5, stronger effect = lower value 0.496 | locus YMR307W, strain GAS1, stronger effect = lower value 0.429 | locus YNL067W, strain RPL9B, stronger effect = lower value 0.692 | locus YNL071W, strain lat1, stronger effect = lower value 0.878 | locus YNL128W, strain TEP1, stronger effect = lower value 0.13 | locus YNL153C, strain GIM3, stronger effect = lower value 0.665 | locus YNL209W, strain ssb2, stronger effect = lower value 0.44 | locus YNL233W, strain BNI4, stronger effect = lower value 0.651 | locus YNL322C, strain KRE1, stronger effect = lower value 0.26 | locus YNR052C, strain pop2, stronger effect = lower value 0.861 | locus YOL006C, strain TOP1, stronger effect = lower value 0.324 | locus YOR001W, strain rrp6, stronger effect = lower value 0.875 | locus YOR061W, strain CKA2, stronger effect = lower value 0.484 | locus YOR069W, strain VPS5, stronger effect = lower value 0.526 | locus YOR070C, strain gyp1, stronger effect = lower value 0.767 | locus YOR080W, strain dia2, stronger effect = lower value 0.754 | locus YOR083W, strain WHI5, stronger effect = lower value 0.882 | locus YOR106W, strain vam3, stronger effect = lower value 0.316 | locus YOR184W, strain ser1, stronger effect = lower value 0.808 | locus YOR265W, strain rbl2, stronger effect = lower value 0.912 | locus YOR270C, strain vph1, stronger effect = lower value 0.499 | locus YPL051W, strain arl3, stronger effect = lower value 0.539 | locus YPL055C, strain LGE1, stronger effect = lower value 0.249 | locus YPL106C, strain sse1, stronger effect = lower value 0.762 | locus YPL241C, strain CIN2, stronger effect = lower value 0.741 | strain wtn01, stronger effect = lower value 0.832
